Common to all, as to test: NCI-60 one-dose screen, 48 h (100 = growth as untreated, 0 = no growth, -100 = all killed)
One experiment deals with HCT-15 colon. Conditions: 10 µM unless noted.
For the next experiment, the system named is HT29 colon. As to conditions: 10 µM unless noted.
The test system of another experiment is SNB-75 CNS. As to conditions: 10 µM unless noted.
In a further experiment the test system is U251 CNS. Conditions: 10 µM unless noted.
The test system of the next experiment is PC-3 prostate. As to conditions: 10 µM unless noted.
For a further experiment, the system named is SK-MEL-5 melanoma. As to conditions: 10 µM unless noted.
The subject of the next experiment is UACC-62 melanoma. As to conditions: 10 µM unless noted.
Another experiment concerns LOX IMVI melanoma. As to conditions: 10 µM.
Another experiment deals with SK-MEL-28 melanoma. As to conditions: 10 µM unless noted.
The subject of the next experiment is SK-MEL-2 melanoma. As to conditions: 10 µM unless noted.
Another experiment concerns EKVX NSCLC. Conditions: 10 µM unless noted.
Another experiment deals with UO-31 renal. As to conditions: 10 µM unless noted.
For the next experiment, the system named is TK-10 renal. As to conditions: 10 µM unless noted.
In another experiment the test system is ACHN renal. Conditions: 10 µM unless noted.
A further experiment deals with CAKI-1 renal. Conditions: 10 µM unless noted.
The subject of another experiment is A498 renal. Conditions: 10 µM unless noted.
The next experiment concerns CCRF-CEM leukemia. As to conditions: 10 µM unless noted.
Another experiment deals with MOLT-4 leukemia. Conditions: 10 µM unless noted.

About 83,000 compounds went through this panel and 20% of them were active in at least one assay; those are over-represented in the sample as a whole.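 Cells were grown in 96-well plates and exposed to the test compound at a single concentration for 48 hours; results are reported as percent growth, with values below 10 considered active.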 A number with no mark means an inactive call. The source made the active and inactive calls.

`O=c1[nH]c2ccccc2cc1CSc1cccc(Nc2nccc(-c3ccc4ccccc4c3)n2)c1`: the growth with HCT-15 colon was 65.1%; with HT29 colon, 81.8%; in the experiment on SNB-75 CNS, 84.6%; with U251 CNS it was 81.9%; in the experiment with PC-3 prostate, 71%; in the experiment with SK-MEL-5 melanoma, 63.8%. In addition, the growth is 95.2% in the experiment on UACC-62 melanoma; 87.4% with LOX IMVI melanoma; 106% in the experiment on SK-MEL-28 melanoma; 98.3% with SK-MEL-2 melanoma; 95.4% in the experiment on EKVX NSCLC; 73.4% in the experiment on UO-31 renal. Also, the growth in the experiment on TK-10 renal was 79.9%; in the experiment on ACHN renal, 95.5%; in the experiment with CAKI-1 renal it was 81.2%; in the experiment with A498 renal it was 106%; in the experiment on CCRF-CEM leukemia, 46.8%; in the experiment with MOLT-4 leukemia, 65.9%.
On to `Nc1cccc(SCc2cc3ccccc3[nH]c2=O)c1`, for which the growth with HCT-15 colon was 43.3%; in the experiment on HT29 colon, 65.7%; in the experiment with SNB-75 CNS, 83.1%; with U251 CNS it was 64.1%; in the experiment on PC-3 prostate, 63%; with SK-MEL-5 melanoma it was -4.45% (active). Besides, the growth was 4.09% (active) in the experiment with UACC-62 melanoma; 9.48% (active) with LOX IMVI melanoma; 61.6% in the experiment on SK-MEL-28 melanoma; 56.4% in the experiment on SK-MEL-2 melanoma; 43.4% with EKVX NSCLC; 39.1% in the experiment on UO-31 renal. Also, the growth is 64.3% in the experiment with TK-10 renal; 17.6% in the experiment with ACHN renal; 34.2% with CAKI-1 renal; 69.7% in the experiment on A498 renal; 33% with CCRF-CEM leukemia; 36.1% in the experiment on MOLT-4 leukemia.
Consider `O=C(c1ccc(Cl)cc1)c1ccc(OCCCN2CCN(c3ccncc3)CC2)cc1`, for which the growth was -18.6% (active) in the experiment on HCT-15 colon; 11.2% in the experiment on HT29 colon; 69.4% in the experiment with SNB-75 CNS; 28.6% in the experiment on U251 CNS; 26.9% in the experiment with PC-3 prostate; -47.7% (active) in the experiment with SK-MEL-5 melanoma. Also, the growth with UACC-62 melanoma was -63.5% (active); with LOX IMVI melanoma it was 10.1%; with SK-MEL-28 melanoma, 14.8%; in the experiment with SK-MEL-2 melanoma, 70.1%; in the experiment on EKVX NSCLC it was 32.6%; in the experiment with UO-31 renal it was 40%. Besides, the growth is 82.2% in the experiment on TK-10 renal; 74% in the experiment on ACHN renal; 56.7% with CAKI-1 renal; 80.5% in the experiment with A498 renal; 21.5% with CCRF-CEM leukemia; 15.7% in the experiment with MOLT-4 leukemia.
Regarding `COc1ccc2c(c1)C(=N/N=C(\C)c1ccc(OC)c(S(N)(=O)=O)c1)C(=O)N2`, the growth in the experiment with HCT-15 colon is 98.2%; in the experiment with HT29 colon, 96.3%; in the experiment with SNB-75 CNS, 66.3%; with U251 CNS it was 74.4%; in the experiment with PC-3 prostate, 83.3%; in the experiment with SK-MEL-5 melanoma, 91.5%. The growth in the experiment with UACC-62 melanoma was 77.5%; in the experiment with LOX IMVI melanoma it was 95%; with SK-MEL-28 melanoma, 94.1%; in the experiment on SK-MEL-2 melanoma it was 92.6%; with EKVX NSCLC, 90.3%; in the experiment with UO-31 renal it was 95.1%. Besides, the growth in the experiment with TK-10 renal is 102%; in the experiment with ACHN renal it was 101%; with CAKI-1 renal, 79.5%; in the experiment with A498 renal it was 99.5%; with MOLT-4 leukemia it was 94.5%.
On to `COc1ccc(C2(SCCNCc3cc(N(C)C)ccn3)c3ccccc3C=Cc3ccccc32)cc1`, for which the growth in the experiment with HCT-15 colon was 2.66% (active); in the experiment with HT29 colon, -43% (active); in the experiment with SNB-75 CNS, 9.76% (active); with U251 CNS it was 0.439% (active); in the experiment with PC-3 prostate, 13.8%; with SK-MEL-5 melanoma, -20.3% (active). The growth in the experiment on UACC-62 melanoma is 38%; in the experiment with LOX IMVI melanoma, 2.34% (active); with SK-MEL-28 melanoma, 29.9%; in the experiment with SK-MEL-2 melanoma it was -34.9% (active); with EKVX NSCLC, 15.8%; in the experiment with UO-31 renal, 33.7%. The growth in the experiment on TK-10 renal is 50.3%; with ACHN renal it was 37.7%; with CAKI-1 renal, 26.5%; in the experiment on A498 renal, 65.9%; in the experiment on CCRF-CEM leukemia, 8.49% (active); in the experiment on MOLT-4 leukemia, 8.17% (active).
Take `Clc1cccc(-c2ccc(OCCCN3CCN(c4ccncc4)CC3)cc2)c1`: the growth was -69.8% (active) with HCT-15 colon; -57.5% (active) in the experiment on HT29 colon; 42.8% in the experiment on SNB-75 CNS; -73.6% (active) in the experiment with U251 CNS; -8.32% (active) in the experiment with PC-3 prostate; -98% (active) in the experiment with SK-MEL-5 melanoma. The growth with UACC-62 melanoma is -74.3% (active); with LOX IMVI melanoma it was -94.9% (active); in the experiment on SK-MEL-28 melanoma, -68.5% (active); in the experiment on SK-MEL-2 melanoma, 74%; in the experiment on EKVX NSCLC it was 11.6%; in the experiment on UO-31 renal it was 30.4%. In addition, the growth in the experiment on TK-10 renal was 41.9%; in the experiment on ACHN renal, 49.4%; in the experiment on CAKI-1 renal, 5.23% (active); in the experiment on A498 renal, 65.5%; with CCRF-CEM leukemia, -28.7% (active); with MOLT-4 leukemia, -47.4% (active).
Turning to `O=c1[nH]c2ccccc2cc1CSc1nccc(-c2ccc3ccccc3c2)n1`, the growth was 29% with HCT-15 colon; 44.3% in the experiment with HT29 colon; 86.6% in the experiment with SNB-75 CNS; 65.2% in the experiment with U251 CNS; 50% in the experiment on PC-3 prostate; 57.2% in the experiment on SK-MEL-5 melanoma. The growth with UACC-62 melanoma is 60.9%; with LOX IMVI melanoma, 67.1%; with SK-MEL-28 melanoma, 86.3%; in the experiment on SK-MEL-2 melanoma it was 84.5%; with EKVX NSCLC, 49.4%; in the experiment on UO-31 renal, 78.6%. The growth with TK-10 renal is 83%; with ACHN renal, 95.8%; in the experiment on CAKI-1 renal, 56.6%; with A498 renal it was 114%; in the experiment on MOLT-4 leukemia, 21.9%.
As to `CCCSc1nc(NCCc2c[nH]c3ccccc23)c(C#N)c(-c2ccc(OC)cc2)n1`, the growth in the experiment on HCT-15 colon was 21.8%; in the experiment on HT29 colon it was 22.5%; in the experiment with SNB-75 CNS, 78.9%; in the experiment with U251 CNS, 41.5%; with PC-3 prostate, 15.1%; in the experiment with SK-MEL-5 melanoma, 29.5%. The growth was 71.7% with UACC-62 melanoma; 37.1% in the experiment on LOX IMVI melanoma; 71.4% with SK-MEL-28 melanoma; 75.5% with SK-MEL-2 melanoma; 32.5% in the experiment on EKVX NSCLC; 41.8% with UO-31 renal. In addition, the growth in the experiment on TK-10 renal was 82.9%; with ACHN renal it was 64.9%; in the experiment with CAKI-1 renal it was 51%; in the experiment with A498 renal, 61.4%; in the experiment with CCRF-CEM leukemia, 25.7%; in the experiment on MOLT-4 leukemia, 26.1%.

The values are drawn from PubChem BioAssay (NCI).
